D1 antagonist: human D1 dopamine receptor antagonism; activity change, negative = inhibition, % at 10 µM; HEK293 TREx D1 cells, calcium flux, dopamine EC80; hits give low values; 3.2% of 360,000 active; in the data active = activity change below about -30%; also: % is scaled to controls: 0 for no effect and ±100 for the full control effect
Target sequence (P21728 whole entry, looked up): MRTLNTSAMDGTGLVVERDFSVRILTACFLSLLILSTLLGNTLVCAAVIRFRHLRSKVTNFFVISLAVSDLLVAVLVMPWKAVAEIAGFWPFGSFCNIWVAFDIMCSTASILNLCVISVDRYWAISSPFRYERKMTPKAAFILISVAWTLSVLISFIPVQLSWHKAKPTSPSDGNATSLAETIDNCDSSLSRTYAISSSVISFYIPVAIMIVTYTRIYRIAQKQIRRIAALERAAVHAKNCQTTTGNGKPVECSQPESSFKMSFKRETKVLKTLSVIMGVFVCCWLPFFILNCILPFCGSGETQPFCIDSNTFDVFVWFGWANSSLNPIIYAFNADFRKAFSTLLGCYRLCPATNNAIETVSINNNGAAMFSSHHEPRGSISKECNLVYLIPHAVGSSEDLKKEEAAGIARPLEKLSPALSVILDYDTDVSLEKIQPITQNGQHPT
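Calcium flux readout: force-coupled, inducible Hek293 Trex D1 line, cells induced overnight at 30 C with tetracycline, dye-loaded 30–90 min at RT. Antagonism scored against EC80 dopamine challenge given 180 s after compound.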
TRHR agonist-1: TRH receptor (human) agonism; activation, % at 2 µM; P34981; TRHR cells, calcium flux fluo-8, FDSS agonist mode; 0.18% of 360,000 active; also: 0% is about no effect
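TRHR-expressing cells, plated overnight in medium with 10% serum, were loaded with fluo-8 calcium dye at room temperature. After a 10 s baseline, library compound was pin-added and calcium release was recorded kinetically (ex 480/em 530) as agonist response.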
D1 ag: activates the human D1 dopamine receptor. activation, % at 2 µM. 1% of 360,000 active. P21728. HEK293 T-REx D1 cells, calcium flux, agonist mode; also: 0% is about no effect
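Agonism was scored from calcium flux recorded over 180 s (1 read/s) after pintool compound addition, following a 10-cycle baseline. Cells were inducible force-coupled HEK293 TREx D1, plated overnight at 30 C and loaded with no-wash calcium dye.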
TRHR enhancer-1: allosteric enhancers of human TRH receptor | P34981 | TRHR cells, fluo-8 calcium fluorescence, EC20 TRH enhancement | enhancement, % at 2 µM | 0.66% of 360,000 active; in the data active = enhancement above about 30%; also: 0% is about no effect
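Enhancer read-out: after compound pinning and an initial kinetic agonist-mode read, an EC20 of TRH (10 nM final) was injected and fluo-8 calcium signal (Ex 480/Em 530) followed at 1 s/cycle for 100 cycles in TRHR-expressing cells.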
D1 potentiator: human D1 dopamine receptor positive modulation. potentiation, % at 10 µM. P21728. HEK293 TREx D1 cells, calcium flux, dopamine EC20 potentiation. 0.036% of 360,000 active. AID 504651; in the data active = potentiation above about 30%; also: 0% is about no effect
TRHR enhancer-2: confirmation of human TRH receptor allosteric enhancers | shares compounds with TRHR enhancer-1 | TRH receptor cell assay, enhancer confirmation qHTS | activity change, negative = inhibition, % at 46.1 µM | 970 tested, under 10 active | AID 493076; active = well fitted curve in the direction sought with a large enough effect; inconclusive = small, poorly fitted or top-dose-only effect, or another doubt; inactive = no such curve, though single readings can be large; an effect the other way counts as inactive or inconclusive;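 also: compound effect scored on response to added TRH at EC20 of 10 nM; 0% is about no effect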
TRHR agonist-2: human TRH receptor agonism confirmation | Potency, µM (series often up to 46.1 µM), for inactives: at the highest dose activation, most hits filed as activators | TRHR-expressing cells, agonist activation read-out | 8% of 970 active | shares compounds with TRHR enhancer-1; active = well fitted curve in the direction sought with a large enough effect; inconclusive = small, poorly fitted or top-dose-only effect, or another doubt; inactive = no such curve, though single readings can be large; an effect the other way counts as inactive or inconclusive; also: potency is read from the fitted curve at half-maximal effect; 0% is about no effect; nearly all actives have a fitted effect of over 75% in size
Numbers without * were called inactive; ? = inconclusive; . = not tested or not shown. An excerpt weighted towards active compounds, which were near 4.6% of everything screened. Rule as the data show it, unless noted: active = activation above about 30%; inactive = the rest.

SMILES | D1 antagonist | TRHR agonist-1 | D1 ag | TRHR enhancer-1 | D1 potentiator | TRHR enhancer-2 | TRHR agonist-2
O=C(OCCN1C(=O)c2cccc3c(N4CCOCC4)ccc(c23)C1=O)c1cc(Cl)cc(Cl)c1 | -9.3 | 0.2 | 12.3 | 9.6 | 0.3 | . | .
COc1ccc(NC(=O)c2cnc[nH]2)cc1 | 5.3 | 0.0 | 1.2 | -6.9 | -3.8 | . | .
O=C(CN(Cc1ccccc1Cl)C(=O)c1csnn1)NCc1ccc2c(c1)OCO2 | -7.4 | -0.4 | -0.9 | 51.2* | -7.5 | -11.0 | 3.5%
COc1ccc(COC(=O)C2=C(C)NC(=O)NC2c2ccccc2OC(C)C)cc1 (stereo unspecified) | 13.6 | 0.7 | 0.5 | 47.5* | 4.3 | -3.4 | 3.0%
COc1cc(C2C(C#N)=C(N)Oc3cc(N(C)C)ccc32)cc2c1OCO2 (stereo unspecified) | 10.2 | 44.7* | 45.3* | 2.0 | -1.4 | 2.8 | ?
COc1ccc(N(CC(=O)NN=C2CCN(C)CC2)S(=O)(=O)c2ccccc2)c(OC)c1 | -6.9 | -0.2 | -4.2 | 41.4* | 2.3 | 1.4 | -0.2%
Cc1ccccc1Cn1ccn(-c2ccc(F)c(F)c2)c(=O)c1=O | 10.1 | -0.1 | 6.0 | -5.0 | -1.7 | . | .
Cc1cccc(OCc2nnc(SC(C)C(=O)O)n2Cc2ccccc2)c1 (stereo unspecified) | -18.9 | 1.2 | 2.3 | 41.4* | -8.3 | 12.2 | -0.6%
Cc1cc(/C=N/Nc2ccc([N+](=O)[O-])cn2)c(C)n1-c1ccccc1 | . | 2.5 | 3.4 | 0.2 | -2.2 | . | .
Oc1ccc(C(c2nnnn2C2CCCC2)N2CCc3ccccc3C2)cc1 (stereo unspecified) | 4.3 | 44.6* | 1.6 | 0.7 | -1.4 | -12.5 | 0.7%
Clc1ccccc1OCc1nnc(-c2ccccc2Br)o1 | -4.3 | 0.2 | 2.6 | -8.1 | -2.4 | . | .
Cc1cc(NC(=O)c2cc(-c3cccc(OCC(C)C)c3)nc3ccccc23)no1 | 6.4 | 0.6 | 3.1 | 2.6 | -3.1 | . | .
COC(=O)c1ccc(Cn2nnc3sc4c(c3c2=O)CCCC4)cc1 | 0.7 | -0.1 | -0.6 | 5.3 | -2.4 | . | .
COc1ccc(NC(=O)Cc2c(C(=O)O)n(C)c3ccccc23)cc1OC | 18.4 | 0.3 | 1.9 | 4.7 | -5.2 | . | .
Cc1c(-n2cc(C(=O)c3ccccc3O)cc(C#N)c2=O)c(=O)n(-c2ccccc2)n1C | -6.5 | 41.7* | 35.6* | -2.1 | -11.8 | -7.8 | ?
O=C(O)CCCC(=O)N1N=C(c2ccccc2)CC1c1ccc2nccnc2c1 (stereo unspecified) | 5.9 | 0.2 | 3.2 | 46.1* | -0.6 | 1.0 | -0.4%
Cc1nn2c(=O)cc(COC(=O)c3ccc(NC(=O)C4CCCCC4)cc3)nc2s1 | -15.2 | -1.5 | 0.5 | 2.5 | -0.8 | . | .
CCn1c(SCC(=O)Nc2cccc(C(C)=O)c2)nnc1C(C)C | 1.4 | 39.2* | 3.1 | -3.7 | 3.4 | -3.6 | -0.8%
COc1cccc(N2CCN(C(=O)c3cc4cc5cc(C)ccc5nc4s3)CC2)c1 | -16.0 | 0.0 | 1.0 | -0.1 | -1.9 | . | .
Cc1ccc(S(=O)(=O)NCCC(=O)NC2CC2)cc1 | 0.6 | 0.6 | 0.3 | 1.1 | 1.3 | . | .
CCC(=O)Nc1ccc(S(=O)(=O)NCc2ccc3c(c2)CCN3C(=O)c2ccc(C)cc2)cc1 | -4.5 | -0.2 | 2.8 | 11.2 | -1.8 | . | .
COc1ccccc1/C=C1\C(=O)Nc2ccccc21 | 1.7 | 0.5 | 1.1 | 41.4* | -3.6 | -8.8 | -0.6%
O=C(Nc1ccc(O)c(-c2nc3ccccc3o2)c1)c1cccs1 | -3.7 | 0.5 | -0.4 | 0.0 | -4.5 | . | .
COc1ccc(S(=O)(=O)N(Cc2cc3cc(C)ccc3[nH]c2=O)CC2CCCO2)cc1 (stereo unspecified) | -4.8 | 0.0 | -0.3 | -2.0 | 12.3 | . | .
CNS(=O)(=O)c1cccc(C(=O)OCCCOC(=O)c2cccc(S(=O)(=O)NC)c2)c1 | 11.7 | 0.1 | 0.5 | -7.7 | -6.0 | . | .
SMILES | D1 antagonist | TRHR agonist-1 | D1 ag | TRHR enhancer-1 | D1 potentiator | TRHR enhancer-2 | TRHR agonist-2
O=C(O)c1ccc(CSc2nnc(-c3ccccc3Cl)n2-c2ccccc2)cc1 | -12.6 | 0.5 | -2.1 | 50.7* | 1.9 | -9.6 | -0.3%
CC(Sc1ncc(S(=O)(=O)c2ccc(C(C)C)cc2)c(N)n1)C(=O)Nc1ccccc1 (stereo unspecified) | -11.4 | 0.6 | 5.7 | 5.7 | 1.4 | . | .
O=P1(c2ccccc2)C=Cn2c1cc1c2CCCC1 (stereo unspecified) | 7.3 | 0.1 | 0.4 | 60.1* | 2.2 | 11.7 | -0.6%
CCOC1=C/C(=C/c2c(N)n3nc(CC(=O)N4CCCCC4)sc3nc2=O)C=CC1=O | 15.9 | 61.5* | 16.8 | 14.1 | 2.2 | 13.2 | 16.4µM*
NC(=O)CSc1nnc(-c2ccc(S(=O)(=O)N3CCCCC3)cc2)n1-c1ccccc1 | -3.8 | 0.0 | 3.3 | 50.0* | 7.0 | ? | -0.7%
CCc1ccc(NS(=O)(=O)c2cc(-c3cnc(C4CC4)o3)ccc2C)cc1 | 2.5 | -1.4 | 3.1 | 4.6 | 1.1 | . | .
Cc1cc(NC(=O)C2C3C(=O)N(c4cccnc4)C(C(=O)NC(C)(C)C)C34C=CC2(C)O4)no1 (stereo unspecified) | -10.0 | 0.1 | 2.6 | 42.0* | -8.1 | 2.5 | 5.3%
C=CCSc1nc2sc3c(c2c(=O)[nH]1)CCC3 | -8.0 | 0.8 | -0.2 | 0.5 | -2.2 | . | .
CCN(C(=O)c1nn(C)c2c1CSc1ccccc1-2)c1cccc(C)c1 | 1.0 | -0.7 | 4.2 | 5.9 | -0.6 | . | .
O=C(N/N=C/c1coc2ccccc2c1=O)c1cccc([N+](=O)[O-])c1 | -1.2 | 0.3 | 0.8 | 61.3* | -7.5 | ? | 3.1%
Cc1[nH]nc2c1C(c1cnn(C)c1)C(C#N)=C(N)O2 (stereo unspecified) | -5.0 | 0.6 | 4.1 | 54.8* | -2.2 | -0.5 | -0.6%
Nc1ccc(/C=C/C(=O)c2cccs2)cc1 | -12.3 | 51.9* | 81.5* | -15.4 | -7.0 | ? | 20.6µM*
O=C(Nc1ccc(C(=O)NCCCN2CCCCC2)cc1)C1=CSCCO1 | 12.8 | 1.1 | 2.4 | -5.0 | -3.1 | . | .
Clc1ccccc1-c1nnc2sc(-c3ccc(Br)o3)nn12 | 9.8 | 27.5 | 2.5 | -4.9 | 2.2 | -14.1 | 1.0%
O=C(NC1CCCCCC1)c1ccc(=O)n(Cc2ccccc2)n1 | -23.7 | -0.1 | 3.9 | 54.9* | -2.5 | -4.4 | -0.4%
Cc1ccc(-c2nnc(Nc3ccc(C(N)=O)cc3)c3ccccc23)cc1S(=O)(=O)N1CCCCC1 | -21.3 | -1.7 | 2.2 | -2.2 | 1.3 | . | .
Cc1[nH]n(-c2ccccc2)c(=O)c1C=NC1CCCCC1 | -6.5 | -0.4 | -2.4 | 43.9* | -6.2 | -2.5 | 1.4%
CCn1c(N)nc2c1c(=O)n(C)c(=O)n2C | -0.3 | 0.7 | 3.3 | 44.0* | -9.8 | 2.1 | -0.8%
CCc1ccccc1-n1nnnc1SCC(=O)Nc1cc(C)on1 | -2.0 | -0.7 | -0.7 | 8.2 | -0.7 | . | .
Cc1ccc(/C=C/c2nc3ccccc3[nH]2)o1 | 2.1 | 1.3 | 0.4 | 45.6* | -5.3 | ? | 7.6%
COc1ccc(-c2cc(C(=O)NCCN3CCOCC3)c3cc(C(C)C)ccc3n2)cc1 | 2.3 | 2.5 | 3.9 | 46.6* | 0.8 | 1.1 | 0.6%
